Data: PubChem BioAssay (NCATS)
Records with an inconclusive call do not appear. Entries that show only a call come without a potency. A structure can be active in one record and inactive in another. Activity calls are given as the source filed them. The call rests on the fitted dose curve; in most records, active means well fitted curve in the direction sought with a large enough effect; inconclusive means small, poorly fitted or top-dose-only effect, or another doubt; inactive means no such curve, though single readings can be large; an effect the other way counts as inactive or inconclusive.

Experiments:
[1] = molecular target: Protein phosphatase 1D (Homo sapiens) (UniProt O15297); experiment: RapidFire Mass Spectrometry qHTS Assay for Modulators of WT P53-Induced Phosphatase 1 (WIP1) (AID 1347424); conditions: WIP1 dephosphorylation of phosphopeptide, RapidFire MS; series mostly up to 63 µM;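 further: amount of dephosphorylated VEPPL-S-QETFS peptide product formed by WIP1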; further: potency means the concentration at half of the fitted maximal effect
Sequence of Protein phosphatase 1D (Homo sapiens) (O15297 whole entry, looked up): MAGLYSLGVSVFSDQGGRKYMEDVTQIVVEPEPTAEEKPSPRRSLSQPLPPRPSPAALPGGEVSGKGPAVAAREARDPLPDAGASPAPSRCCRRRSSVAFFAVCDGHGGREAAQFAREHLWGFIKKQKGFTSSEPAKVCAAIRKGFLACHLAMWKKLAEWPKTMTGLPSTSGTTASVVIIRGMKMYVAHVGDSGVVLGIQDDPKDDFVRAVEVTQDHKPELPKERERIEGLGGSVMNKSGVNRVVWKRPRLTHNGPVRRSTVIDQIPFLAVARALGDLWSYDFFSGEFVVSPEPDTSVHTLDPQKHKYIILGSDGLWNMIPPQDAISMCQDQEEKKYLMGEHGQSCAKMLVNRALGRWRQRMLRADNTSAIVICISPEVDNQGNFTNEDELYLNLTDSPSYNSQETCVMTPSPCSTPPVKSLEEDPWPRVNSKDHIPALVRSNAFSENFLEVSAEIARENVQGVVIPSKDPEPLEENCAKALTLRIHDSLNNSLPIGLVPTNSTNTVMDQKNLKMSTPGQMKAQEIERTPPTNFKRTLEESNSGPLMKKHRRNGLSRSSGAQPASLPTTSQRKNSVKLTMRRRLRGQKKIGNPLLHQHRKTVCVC
Outline: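 10 nM WIP1 preincubated with compounds 1 hr at room temperature in pH 7.5 Tris buffer with 30 mM MgCl2, 1 mM TCEP; 2 uM VEPPL-pS-QETFS phosphopeptide for 5 min, formic acid quench; dephosphorylated product quantified by RapidFire MS against labelled standard.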

[2] = molecular target: Protein phosphatase 1D (Homo sapiens) (UniProt O15297); experiment: Rhodamine-PBP qHTS Assay for Modulators of WT P53-Induced Phosphatase 1 (WIP1) (AID 1347425); conditions: recombinant WIP1, Rhodamine-PBP phosphate fluorescence, real-time; series mostly up to 57.5 µM
Outline: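 The read-out is the change in Rhodamine-PBP fluorescence (f1 - f0, ex 525/em 598 nm) as Pi is released, read each minute for 11 min. Final reaction: 5 nM WIP1, 10 uM phosphopeptide VEPPL-pS-QETFS, 10 uM Rh-PBP, 50 mM Tris-HCl pH 7.5, 30 mM MgCl2. Compound was preincubated with enzyme for 1 hour at room temperature.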

[3] = Primary qHTS for inhibitors of La Crosse Virus (LACV) - induced cell death in SH-SY5Y cells (AID 1508616); conditions: SH-SY5Y LACV cytopathicity rescue, ATP luminescence, 6 d; series mostly up to 4.29 µM; further: potency means the concentration at half of the fitted maximal effect
Outline: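 Readout was luminescence from ATPLite 1step added after a 6-day LACV infection (0.01 MOI) of SH-SY5Y cells that had received pin-transferred compound 24 hr after seeding.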

[4] = molecular target: Calcium and integrin-binding protein 1 (Homo sapiens) (UniProt Q99828); experiment: Primary qHTS for Identification of Calcium Integrin Binding Protein 1 (CIB1) Competitor (AID 1508620); conditions: CIB1-GST / FITC-alphaIIb peptide fluorescence polarization; series mostly up to 57.7 µM; further: potency means the concentration at half of the fitted maximal effect
Sequence of Calcium and integrin-binding protein 1 (Homo sapiens) (Q99828 whole entry, looked up): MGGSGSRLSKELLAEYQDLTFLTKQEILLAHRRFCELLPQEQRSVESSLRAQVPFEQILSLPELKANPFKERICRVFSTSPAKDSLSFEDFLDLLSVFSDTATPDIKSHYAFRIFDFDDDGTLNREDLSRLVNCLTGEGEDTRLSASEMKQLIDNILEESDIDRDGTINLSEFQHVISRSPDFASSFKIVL
Outline: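 Fluorescence polarization competition: GST-tagged CIB1 (1 uM final) preincubated with compound 15 min at room temperature, then FITC-labelled alphaIIb peptide (100 nM final) added. After 15 min at room temperature, polarization read at Ex 480/Em 540.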

**Q.** With `Clc1ccc(C(Cn2ccnc2)OCc2ccc(Sc3ccccc3)cc2)c(Cl)c1` (configuration not stated) as the compound, how does the Potency [1] read?
**A.** inactive

**Q.** What about the outcome [2] of the same compound?
**A.** inactive

**Q.** And the Potency [3]?
**A.** inactive

**Q.** And the Potency [4]?
**A.** inactive

**Q.** Which Potency [1] does the source give for `COC(=O)C1=C(C)NC(C)=C(C(=O)OCCCN2CCC(c3ccccc3)(c3ccccc3)CC2)C1c1cccc([N+](=O)[O-])c1` (configuration not stated) here?
**A.** inactive

**Q.** What about the outcome [2] of the same compound?
**A.** inactive

**Q.** And the Potency [3]?
**A.** inactive

**Q.** And the Potency [4]?
**A.** inactive

**Q.** Which Potency [1] does the source give for `O=C1CCc2ccc(OCCCCN3CCN(c4cccc(Cl)c4Cl)CC3)cc2N1` here?
**A.** inactive

**Q.** What about the outcome [2] of the same compound?
**A.** inactive

**Q.** What about the Potency [3] of the same compound?
**A.** inactive

**Q.** What about the Potency [4] of the same compound?
**A.** inactive

**Q.** With `CCCOc1ccc2nc(NC(=O)OC)[nH]c2c1` as the compound, how does the Potency [1] read?
**A.** inactive

**Q.** What about the outcome [2] of the same compound?
**A.** inactive

**Q.** What about the Potency [3] of the same compound?
**A.** inactive

**Q.** And the Potency [4]?
**A.** inactive

**Q.** What does the source list for `Cc1c(C(=O)NN2CCCCC2)nn(-c2ccc(Cl)cc2Cl)c1-c1ccc(Cl)cc1`?
**A.** Potency [1]: inactive; outcome [2]: inactive; Potency [3]: inactive; Potency [4]: inactive

**Q.** Which Potency [1] does the source give for `NC(=O)Cc1cccc(C(=O)c2ccccc2)c1N` here?
**A.** inactive

**Q.** What about the outcome [2] of the same compound?
**A.** inactive

**Q.** And the Potency [3]?
**A.** inactive

**Q.** With `O=C(OC1C[C@H]2CC[C@@H](C1)[N+]21CCCC1)C(O)(c1ccccc1)c1ccccc1` (some centres not stated) as the compound, how does the Potency [1] read?
**A.** inactive

**Q.** What about the outcome [2] of the same compound?
**A.** inactive

**Q.** And the Potency [3]?
**A.** inactive

**Q.** What about the Potency [4] of the same compound?
**A.** inactive

**Q.** For `CC(C)c1nc(CN(C)C(=O)N[C@H](C(=O)N[C@@H](Cc2ccccc2)C[C@H](O)[C@H](Cc2ccccc2)NC(=O)OCc2cncs2)C(C)C)cs1`, which Potency [1] is on record?
**A.** inactive

**Q.** What about the outcome [2] of the same compound?
**A.** inactive

**Q.** What about the Potency [3] of the same compound?
**A.** inactive

**Q.** And the Potency [4]?
**A.** inactive

**Q.** With `CCCCCCCCOc1ccccc1C(=O)Nc1ccc(C(=O)OCC[N+](C)(CC)CC)cc1` as the compound, how does the Potency [1] read?
**A.** inactive

**Q.** What about the outcome [2] of the same compound?
**A.** inactive

**Q.** And the Potency [3]?
**A.** inactive

**Q.** What about the Potency [4] of the same compound?
**A.** inactive

**Q.** With `Cc1ccc(Nc2nccc(N(C)c3ccc4c(C)n(C)nc4c3)n2)cc1S(N)(=O)=O` as the compound, how does the Potency [1] read?
**A.** inactive

**Q.** And the outcome [2]?
**A.** inactive

**Q.** What about the Potency [3] of the same compound?
**A.** inactive

**Q.** And the Potency [4]?
**A.** inactive

**Q.** With `Cc1nc(Nc2ncc(C(=O)Nc3c(C)cccc3Cl)s2)cc(N2CCN(CCO)CC2)n1` as the compound, how does the Potency [1] read?
**A.** inactive

**Q.** What about the outcome [2] of the same compound?
**A.** inactive

**Q.** What about the Potency [3] of the same compound?
**A.** inactive

**Q.** What about the Potency [4] of the same compound?
**A.** inactive

**Q.** Which results are given for `Cc1nc2n(c(=O)c1CCN1CCC(c3noc4cc(F)ccc34)CC1)CCCC2`?
**A.** Potency [1]: inactive; outcome [2]: inactive; Potency [3]: inactive

**Q.** Which Potency [1] does the source give for `Cc1ccc(C(=O)c2cc(O)c(O)c([N+](=O)[O-])c2)cc1` here?
**A.** inactive

**Q.** What about the outcome [2] of the same compound?
**A.** inactive

**Q.** And the Potency [3]?
**A.** inactive

**Q.** And the Potency [4]?
**A.** inactive

**Q.** For `C=CCc1cc(OC)c(O)c(C(=O)NCCO)c1`, which Potency [1] is on record?
**A.** inactive

**Q.** And the outcome [2]?
**A.** inactive

**Q.** And the Potency [3]?
**A.** inactive

**Q.** What does the source list for `Nc1cccc2c1CN(C1CCC(=O)NC1=O)C2=O` (configuration not stated)?
**A.** Potency [1]: inactive; outcome [2]: inactive; Potency [3]: inactive; Potency [4]: inactive

**Q.** Which Potency [1] does the source give for `COC(=O)N[C@H](C(=O)N[C@@H](Cc1ccccc1)[C@@H](O)CN(Cc1ccc(-c2ccccn2)cc1)NC(=O)[C@@H](NC(=O)OC)C(C)(C)C)C(C)(C)C` here?
**A.** inactive

**Q.** And the outcome [2]?
**A.** inactive

**Q.** And the Potency [3]?
**A.** inactive

**Q.** And the Potency [4]?
**A.** inactive

**Q.** With `CCC[C@@H]1C[C@@H](C(=O)N[C@@H]([C@H]2O[C@H](SC)[C@H](O)[C@@H](O)[C@H]2O)[C@@H](C)O)N(C)C1` as the compound, how does the Potency [1] read?
**A.** inactive

**Q.** And the outcome [2]?
**A.** inactive

**Q.** What about the Potency [3] of the same compound?
**A.** inactive

**Q.** What does the source list for `COCCCOc1ccnc(CS(=O)c2nc3ccccc3[nH]2)c1C` (configuration not stated)?
**A.** Potency [1]: inactive; outcome [2]: inactive; Potency [3]: inactive; Potency [4]: 39.8 µM (active) and inactive

**Q.** For `Cc1cc(=O)c2c(O)c3c(O)cc(=O)c4c3c3c(cc(O)c1c23)C(C)(C)C=4O`, which Potency [1] is on record?
**A.** inactive

**Q.** What about the outcome [2] of the same compound?
**A.** inactive

**Q.** And the Potency [3]?
**A.** inactive

**Q.** With `C=C(c1ccc(C(=O)O)cc1)c1cc2c(cc1C)C(C)(C)CCC2(C)C` as the compound, how does the Potency [1] read?
**A.** 4.47 µM (active)

**Q.** What about the Potency [3] of the same compound?
**A.** inactive

**Q.** What about the Potency [4] of the same compound?
**A.** inactive

**Q.** For `CNC[C@@H](O)[C@@H](O)[C@H](O)[C@H](O)CO`, which Potency [4] is on record?
**A.** inactive

**Q.** For `CC(C)[N+]1(C)[C@@H]2CC[C@H]1CC(OC(=O)C(CO)c1ccccc1)C2` (some centres not stated), which Potency [4] is on record?
**A.** inactive

**Q.** For `NS(=O)(=O)c1cc(C(=O)O)c(NCc2ccco2)cc1Cl`, which Potency [1] is on record?
**A.** inactive

**Q.** And the outcome [2]?
**A.** inactive

**Q.** And the Potency [3]?
**A.** inactive

**Q.** What about the Potency [4] of the same compound?
**A.** inactive

**Q.** With `CC1=C(C(=O)O)N2C(=O)[C@@H](NC(=O)[C@H](N)C3=CCC=CC3)[C@H]2SC1` as the compound, how does the Potency [1] read?
**A.** inactive

**Q.** What about the outcome [2] of the same compound?
**A.** inactive

**Q.** What about the Potency [3] of the same compound?
**A.** inactive

**Q.** What about the Potency [4] of the same compound?
**A.** inactive

**Q.** Which Potency [1] does the source give for `Cc1nccn1CC1CCc2c(c3ccccc3n2C)C1=O` (configuration not stated) here?
**A.** inactive

**Q.** What about the outcome [2] of the same compound?
**A.** inactive

**Q.** And the Potency [3]?
**A.** inactive

**Q.** What about the Potency [4] of the same compound?
**A.** inactive

**Q.** For `Cc1cccc(C)c1OCC(=O)N[C@@H](Cc1ccccc1)[C@@H](O)C[C@H](Cc1ccccc1)NC(=O)[C@H](C(C)C)N1CCCNC1=O`, which Potency [1] is on record?
**A.** inactive

**Q.** And the outcome [2]?
**A.** inactive

**Q.** And the Potency [3]?
**A.** inactive

**Q.** And the Potency [4]?
**A.** inactive

**Q.** For `O=C(CS(=O)Cc1ccco1)NCC=CCOc1cc(CN2CCCCC2)ccn1` (configuration not stated), which Potency [4] is on record?
**A.** inactive

**Q.** What does the source list for `N=C(N=C(N)N)N1CCOCC1`?
**A.** Potency [1]: inactive; outcome [2]: inactive; Potency [3]: inactive; Potency [4]: inactive

**Q.** For `CCCCc1ccc2nc(NC(=O)OC)[nH]c2c1`, which Potency [1] is on record?
**A.** inactive

**Q.** What about the outcome [2] of the same compound?
**A.** inactive

**Q.** And the Potency [3]?
**A.** inactive

**Q.** Which results are given for `CC[C@]1(O)C[C@H]2CN(CCc3c([nH]c4ccccc34)[C@@](C(=O)OC)(c3cc4c(cc3OC)N(C=O)[C@H]3[C@@](O)(C(=O)OC)[C@H](OC(C)=O)[C@]5(CC)C=CCN6CC[C@]43[C@@H]65)C2)C1`?
**A.** Potency [1]: inactive; outcome [2]: inactive; Potency [3]: 0.1 µM (active); Potency [4]: inactive

**Q.** With `Cc1cc(C2CCCCC2)n(O)c(=O)c1` as the compound, how does the Potency [1] read?
**A.** inactive

**Q.** What about the outcome [2] of the same compound?
**A.** inactive

**Q.** What about the Potency [4] of the same compound?
**A.** inactive

**Q.** What does the source list for `Cc1ccc(NC(=O)c2ccc(CN3CCN(C)CC3)cc2)cc1Nc1nccc(-c2cccnc2)n1`?
**A.** Potency [1]: inactive; outcome [2]: inactive; Potency [3]: inactive

**Q.** What does the source list for `CN(C)[C@@H](CCOc1cccc2ccccc12)c1ccccc1`?
**A.** Potency [1]: inactive; outcome [2]: inactive; Potency [3]: inactive; Potency [4]: inactive

**Q.** For `CN(c1nccc(=O)[nH]1)C1CCN(c2nc3ccccc3n2Cc2ccc(F)cc2)CC1`, which Potency [1] is on record?
**A.** inactive

**Q.** What about the outcome [2] of the same compound?
**A.** inactive

**Q.** And the Potency [3]?
**A.** inactive
